PubChem BioAssay AID540259 (Broad Institute, 2011)
Potency and affinity values are given separately. Active and inactive are the calls of the source.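 How the source made its calls: active means cell killing, meaning signal decrease, with fitted half-maximal dose at or below ten times the top valid tested dose; inconclusive means poor fit, or flat curve with 30 to 70% signal loss; inactive means the rest.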

assay: ATP-based viability loss in HeLa cells – cell-based, CellTiter-Glo luminescence, cherry-pick samples, cytotoxicity control for MITF activator project, dose response (AID 540259); details: 24 h; series mostly up to 35 µM

With `Cc1nn(CC(C)C)c(Cl)c1C(=O)NC1CCC(C)CC1` (stereo not given) as the molecule, how does the outcome read?
The outcome was “inactive”.

Which outcome does the source give for `O=C1C(=O)N(c2ccccc2)P(=O)(N(CCCl)CCCl)N1c1ccccc1` here?
The outcome was “inactive”.

With `CN1C(=O)NC(=O)C(C)(C2=CCCCC2)C1=O` (stereo not given) as the molecule, how does the outcome read?
The outcome was “inactive”.

Which outcome does the source give for `CC(Cc1ccccc1)/[N+]([O-])=C\c1ccc(C(F)(F)F)cc1` (stereo not given) here?
Its outcome is “inactive”.

With `COc1ccc(-c2cc(=NCCC(=O)O)c3cc(C)ccc3o2)cc1` as the molecule, how does the outcome read?
The outcome was “inactive”.
